A selection: hits, their analogues and other compounds. The true share with any hit is near 6.4%.
KinaseGlo FLuc: counter-screen: inhibitors of Kinase-Glo firefly luciferase; Potency, µM (doses to about 38.3 µM), for the others: top-dose activity change, negative = inhibition, usual class: inhibitors; 200,000 compounds, 0.28% hits; Kinase-Glo luciferase, ATP luminescence, 8 min; also: nearly all actives have a fitted effect of over 60% in size
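Compound is pinned into ATP-containing buffer (10 uM ATP, imidazole pH 7.2, 7 mM MgCl2). Kinase-Glo luciferase reagent is then added. Light output is recorded following an 8-min room-temperature incubation.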
RORg inh: blocks mouse ROR gamma transcriptional activity | Drosophila S2 Gal4-RORgamma UAS-luciferase reporter, 20 h | Potency, µM (series often up to 53.6 µM), without a hit: top-dose activity change, negative = inhibition, actives largely listed as inhibitors | 310,000 compounds, 5.4% hits | P51450; also: nearly all actives have a fitted effect of over 60% in size
Target sequence (P51450 whole entry, looked up, the tested form may be a part): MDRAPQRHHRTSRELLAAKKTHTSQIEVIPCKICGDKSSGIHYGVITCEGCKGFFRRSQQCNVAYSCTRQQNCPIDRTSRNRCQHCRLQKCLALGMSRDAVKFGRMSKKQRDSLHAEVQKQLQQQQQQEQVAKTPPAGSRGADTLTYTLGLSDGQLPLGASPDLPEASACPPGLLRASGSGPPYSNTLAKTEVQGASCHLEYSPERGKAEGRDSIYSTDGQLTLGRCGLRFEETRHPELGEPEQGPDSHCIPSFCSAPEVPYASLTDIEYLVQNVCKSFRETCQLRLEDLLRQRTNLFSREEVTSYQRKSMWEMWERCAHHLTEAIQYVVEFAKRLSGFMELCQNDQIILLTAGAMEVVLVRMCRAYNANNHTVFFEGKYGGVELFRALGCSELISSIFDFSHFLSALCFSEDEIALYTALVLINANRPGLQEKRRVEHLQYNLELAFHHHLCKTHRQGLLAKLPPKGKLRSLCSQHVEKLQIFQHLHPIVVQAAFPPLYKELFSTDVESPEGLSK
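In this cell-based reporter format, copper sulfate (700 uM final) drives Gal4–ROR gamma fusion expression from a metallothionein promoter in Drosophila Schneider cells; compounds preincubated 1 hr, reporter read after 20 hr at ambient temperature.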
VP16 counter: inhibits Gal4-VP16 luciferase reporter, ROR gamma counter-screen; Drosophila S2 Gal4-VP16 UAS-luciferase, luminescence, 20 h; Potency, µM (highest dose often 53.6 µM), for the others: top-dose activity, negative = inhibition, most hits filed as inhibitors; 310,000 compounds, 3.5% hits;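 also: Gal4-VP16 expression switched on by copper sulfate through the metallothionein promoter; nearly all actives have a fitted effect of over 50% in size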
* marks the source's active call; other numbers are inactive results; ? = inconclusive; · = not tested or not shown; [ ] = another dose, or the depositor's remark. Calls follow the shape of the dose curve; as a rule, active = well fitted curve in the direction sought with a large enough effect; inconclusive = small, poorly fitted or top-dose-only effect, or another doubt; inactive = no such curve, though single readings can be large; an effect the other way counts as inactive or inconclusive. % is scaled to controls: 0 for no effect and ±100 for the full control effect; potency is read from the fitted curve at half-maximal effect.

SMILES	KinaseGlo FLuc	RORg inh	VP16 counter
CCCn1c(=O)c(-c2nc3ccccc3[nH]2)c(O)c2ccccc21	0%	0.5µM*	2µM*
CC(C)CC(=O)Nc1nnc(S(=O)(=O)Nc2ccccc2)s1	·	7%	-12%
O=c1oc2ccccc2cc1-c1nc(-c2ccccc2)no1	-21%	11µM*	8.9µM*
COc1ccc(N2C(=O)CC(Sc3nnnn3-c3ccc(F)cc3)C2=O)cc1 (configuration not stated)	1%	11µM*	-15%[10 µM]
CCCOc1ccc(-c2c(C(=O)N/N=C/c3cccs3)nnn2-c2nonc2N)cc1	·	2.2µM*	3.2µM*
O=C(N/N=C/c1cccc(O)c1)c1ccc(COc2cccc3cccnc23)cc1	-1%	45%	-4%
CCN(CC(=O)Nc1c(F)cccc1F)C(=O)COc1ccc2c(C)cc(=O)oc2c1	0%	2%	-3%
OCC1OC(n2cnc3c(Cl)nc(Cl)nc32)C(O)C1O (configuration not stated)	-3%	13µM*	-4%
C=CC1=C2C=C(C3CC3)N(c3ccc(OC)cc3)C=C2C(=O)C(C)(OC(=O)c2ccco2)C1=O (configuration not stated)	0%[7.66 µM]	·	·
COc1ccccc1C(c1c(N)n(C)c(=O)n(C)c1=O)C(C)[N+](=O)[O-] (configuration not stated)	·	-1%	5%
Cc1ccc(CNCCCSc2nc(C)cc(C)n2)cc1	·	?	2µM*
COc1ccc2cc(C(=O)C3CCCN(C(=O)c4cncs4)C3)ccc2c1 (configuration not stated)	·	23%	1%
CC1CCN(Cc2c(O)ccc3c(=O)c(-c4nc5ccccc5s4)c(N)oc23)CC1	-5%	-25%	1%
O=C(c1cc(-c2ccc(Cl)cc2Cl)on1)N1CCCC1	·	8.9µM*	10µM*
O=C(Nc1ncccc1O)c1ccc2ccccc2c1	·	19%	-18%
O=C1C2C3C=CC(CO)(O3)C2C(=O)N1c1ccccc1-c1ccccc1 (configuration not stated)	0%	1.8µM*	2.2µM*
Cc1cc(C)n2nc(SCCOc3ccccc3F)nc2n1	2%	?	-11%
COc1ccc(NC(=S)Nc2cc(C)cc(C)n2)cc1OC	·	46%	?
CN(C)c1ccc(C2CC(c3cccc(NS(C)(=O)=O)c3)=NN2C(=O)c2ccccc2)cc1 (configuration not stated)	3%	?	-6%
CCOC(=O)[C@@H]1[C@H]2COc3ccccc3[C@@H]2N2C(=O)N(c3cccc(Cl)c3)C(=O)[C@@]12C	·	?	14%
COc1cc(C)c(Cl)cc1S(=O)(=O)NCc1ccccn1	·	?	3%
CCOC(=O)N1N=C(C)CC1(O)c1ccc(Cl)cc1 (configuration not stated)	7%	-16%	4%
CCC(C(=O)Nc1cc(C)nn1-c1nc(C)cc(C)n1)c1ccccc1 (configuration not stated)	2%	-17%	-18%
CC1CCN(S(=O)(=O)c2ccc(C(=O)Nc3ncccc3O)cc2)CC1	·	?	-27%
O=C1c2ccccc2C(=O)C12OC2c1cccc2ccccc12 (configuration not stated)	-1%	?	14µM*
SMILES	KinaseGlo FLuc	RORg inh	VP16 counter
CCCCCCCn1c2c(c(=N)c3c1CCC3)CCCC2	-1%	6.3µM*	5.6µM*
N/C(=N\NC(=O)c1ccccc1)c1cc2ccccc2oc1=O	-2%	?	15%
Cc1ccc(-c2ccc(CCC(=O)O)o2)cc1	0%	-11%	4%
O=C(NNC(=O)c1cc(Cl)ccc1O)c1cccs1	·	13µM*	-8%
CC(C)C[C@@H](CC(=O)N[C@@H](CCC(=O)O)CC(=O)O)NC(=O)[C@@H]1CCCC[C@H]1NC(=O)C[C@@H](NC(=O)C[C@H](Cc1ccccc1)NC(=O)[C@@H]1CNCC[C@H]1N)C(C)C	1%	5%	-25%
CCC(=O)N1CCN(c2ccccc2NC(=S)NC(=O)c2cccc([N+](=O)[O-])c2)CC1	-2%	7.9µM*	?
Fc1cccc(F)c1/C=N/Nc1ccccn1	-5%	?	-24%
Cn1c(=O)c2[nH]c(CCCCc3nc4c([nH]3)c(=O)n(C)c(=S)n4C)nc2n(C)c1=S	-3%[7.66 µM]	·	·
CC(=O)Nc1ccc(C2C(=O)c3ccccc3C2=O)cc1	·	1%	-2%
COc1ccc(CCC(=O)NCCS(=O)(=O)N2CCN(c3ccccc3OC)CC2)cc1	·	42%	?
O=C(NN1CCOCC1)c1cccc(COc2cccc(Br)c2)c1	4%	-11%	-13%
